This is a sample that favours compounds with a hit; in the whole collection about 2.4% have one here.
LT uptake inh – qHTS Assay for Anthrax Lethal Toxin Internalization; Cells, anthrax lethal toxin internalization, FRET ratio (460/530); AID 912, 2007; Potency, µM (highest dose often 40 µM), usual class: inhibitors; 0.67% of 70,000 active; also: nearly all actives have a fitted effect of over 50% in size
AmpC inh no det – Promiscuous and Specific Inhibitors of AmpC Beta-Lactamase (assay without detergent); 1.8% of 71,000 active; Potency, µM (series often up to 28.7 µM); AmpC nitrocefin hydrolysis, absorbance 480 nm, no detergent
Target sequence (P00811 whole entry, looked up): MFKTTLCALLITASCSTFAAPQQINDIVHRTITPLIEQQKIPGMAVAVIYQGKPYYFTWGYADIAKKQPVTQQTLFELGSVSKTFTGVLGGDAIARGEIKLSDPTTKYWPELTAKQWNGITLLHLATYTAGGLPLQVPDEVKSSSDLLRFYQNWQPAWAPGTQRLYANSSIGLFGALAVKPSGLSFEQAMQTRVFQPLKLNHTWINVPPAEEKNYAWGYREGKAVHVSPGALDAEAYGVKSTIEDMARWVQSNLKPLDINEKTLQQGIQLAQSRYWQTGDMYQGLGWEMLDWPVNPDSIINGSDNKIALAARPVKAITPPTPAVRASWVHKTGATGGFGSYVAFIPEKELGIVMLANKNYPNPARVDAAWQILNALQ
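Enzyme, pH 7.0 phosphate. Compound titrations were pre-incubated with AmpC for 15 min at room temperature before nitrocefin (stock 800 uM) addition; product formation was recorded at 480 nm every 20 s for 4 min.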
Prx2 Sm inh – Schistosoma Mansoni Peroxiredoxins (Prx2) | Schistosoma mansoni peroxiredoxin 2 (Prx2) | S. mansoni Prx2 activity coupled to TGR/GSH (TGR is thioredoxin glutathione reductase), NADPH fluorescence loss, qHTS | Potency, µM | 0.07% of 65,000 active | AID 448, 2006
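qHTS, coupled TGR/Prx2 format; 15 min compound preincubation at RT; reaction started with H2O2 (2.5 mM aliquot); kinetic NADPH fluorescence decrease, ex 365/em 450 nm.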
AmpC det inh – Promiscuous and Specific Inhibitors of AmpC Beta-Lactamase (assay with detergent) | P00811 | purified AmpC, nitrocefin hydrolysis with detergent | Potency, µM (highest dose often 28.7 µM) | 0.09% of 71,000 active | AID 584, 2007; active = well fitted curve in the direction sought with a large enough effect; inconclusive = small, poorly fitted or top-dose-only effect
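E. coli AmpC (5.3 nM) in 20 mM phosphate pH 7.0 with 0.01% Triton X-100, preincubated 15 min RT with compound; nitrocefin (2 uL of 800 uM stock) hydrolysis followed by 480 nm absorbance every 20 s over 4 min.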
Large screens that a line does not name were inactive; [ ] = another dose, or the depositor's remark. Unless noted, calls follow the shape of the full dose curve.

COc1cccc(-n2c(Cc3cc(=O)[nH]c(=O)[nH]3)nnc2SC(C)C)c1	AmpC inh no det 4µM[single pt active]
O=C(NCCC1=CCCCC1)C1CCCN(S(=O)(=O)c2cccc3cccnc23)C1 (centres undefined)	none
C=C(CO)[C@H]1Cc2c(ccc3c2O[C@H]2COc4cc(OC)c(OC)cc4[C@@H]2C3=O)O1	LT uptake inh inconclusive
NC(=S)c1ccc[n+]([C@@H]2O[C@@H](COP(=O)([O-])OP(=O)(O)OC[C@@H]3O[C@@H](n4cnc5c(N)ncnc54)[C@@H](OP(=O)(O)O)[C@H]3O)[C@@H](O)[C@H]2O)c1	none
Cc1ccc(S(=O)(=O)N(CC(O)CN2CCCCC2)c2ccccc2)cc1 (centres undefined)	AmpC inh no det 4µM[single pt active]
Cn1cc(Cl)c(C(=O)N(Cc2ccccc2)c2ccccn2)n1	AmpC inh no det 4µM[single pt active]
COc1ccc(OC)c(NC(=O)c2nnn(Cc3ccccc3C)c2N)c1	none
Cc1cc[c]([Sb]2[O][C@H]([C@H](O)[C@H](O)C(=O)O)[C@@H](CO)[O]2)cc1	none
NC(=O)c1cc(-c2ccccc2)nc(N2CCOCC2)n1	AmpC inh no det inconclusive (no result: Prx2 Sm inh)
COc1ccc(C2CC(c3ccccc3C)n3nc(N)nc3N2)cc1 (centres undefined)	AmpC inh no det 4µM[single pt active]
C/C(=N/Nc1ccc2ccccc2n1)c1ccccc1O	none
CCC1CCCCN1CCCNC(=O)CC1Oc2ccccc2NC1=O (centres undefined)	AmpC inh no det 4µM[single pt active]
c1ccc(-c2nnc3sc(CN4CCC5(CC4)OCCO5)cn23)cc1	none
Cc1c(-c2ccc(O)cc2)nn(-c2ccc(O)cc2)c1-c1ccc(OCCN2CCCCC2)cc1	LT uptake inh 15.8µM
COC[C@@H]1OC(=O)c2coc3c2[C@]1(C)C1=C(C3=O)[C@H]2CCC(=O)[C@]2(C)C[C@@H]1OC(C)=O	LT uptake inh inconclusive
C=CCN1CC[C@]23c4c5ccc(O)c4O[C@@H]2C(=O)CC[C@@]3(O)[C@H]1C5	none
COc1ccc(CC(=O)Nc2cccc(-c3nnc(-c4ccc(C)cc4)o3)c2)cc1OC	LT uptake inh 3.16µM
O=C(Cc1cccs1)Nc1nnc(CCc2ccccc2)s1	none
COc1ccc(C(=O)N2CCC[C@@]3(CCN(c4ccccn4)C3)C2)cc1	LT uptake inh inconclusive
CC1CC(C)CN(CCCNC(=O)CC2Oc3ccccc3NC2=O)C1 (centres undefined)	AmpC inh no det 4µM[single pt active]
Cc1nnc2ccc(N3CCN(C)CC3)nn12	none (no result: Prx2 Sm inh)
CC1=C(C(=O)Nc2ccccc2)C(c2ccco2)C(C#N)=C(SCc2ccccc2)N1 (centres undefined)	LT uptake inh inconclusive, AmpC inh no det 5µM (no result: Prx2 Sm inh)
CC1=C(C(=O)OC(C)C)C(c2cccnc2)n2ncnc2N1 (centres undefined)	AmpC inh no det 4µM[single pt active]
COc1cccc(-c2cc(NCc3ccccc3)ncn2)c1	AmpC inh no det 5µM, AmpC det inh 7.9µM
O=C(Nc1nccs1)C1CCN(S(=O)(=O)c2cccnc2)CC1	none
CC(C)CN(CCCNC(=O)CC1Oc2ccccc2NC1=O)CC(C)C (centres undefined)	none
CC1CCC(C(C)C)C(OC(=O)COC(=O)c2ccc(=O)[nH]c2)C1 (centres undefined)	LT uptake inh 13µM
CCOC(=O)CSc1nnc(Cn2c(=O)sc3ccccc32)n1C	none
Cc1ccc(N=Nc2c(O)ccc3cc(S(=O)(=O)O)ccc23)cc1	none
CO[C@H]1COC(=O)[C@H]2CCCN2C(=O)[C@@H](C)COC(=O)C/C=C\[C@@H]1C	none (no result: AmpC inh no det, Prx2 Sm inh, AmpC det inh)
COC(=O)C(C)Sc1nnc(Cc2cc(=O)[nH]c(=O)[nH]2)n1-c1cc(C)ccc1C (centres undefined)	AmpC inh no det 2µM
CC1CCN(Cc2ccc(NC(=O)CC3Oc4ccccc4NC3=O)cc2)CC1 (centres undefined)	AmpC inh no det 4µM[single pt active]
CC1CCCCN1CCNC(=O)c1cnn2ccccc12 (centres undefined)	AmpC inh no det 3.2µM[single pt active] (no result: Prx2 Sm inh)
Cc1nc2ccc(S(=O)(=O)NC(C(=O)NC3CCCC3)C(C)C)cc2s1 (centres undefined)	AmpC inh no det 3.98µM[single pt active]
Cc1ccc(S(=O)(=O)Oc2ccc(N=Nc3ccc(-c4ccc(N=Nc5c(O)ccc6cc(S(=O)(=O)O)cc(S(=O)(=O)O)c56)c(C)c4)cc3C)cc2)cc1	LT uptake inh 16µM, AmpC inh no det 0.32µM (no result: Prx2 Sm inh)
Cc1cc(Cl)ccc1OCC(=O)Nc1ccccc1N1CCOCC1	LT uptake inh 16µM
CCNc1ncc2nc(C)c(=O)n(-c3ccc(OC)cc3)c2n1	none
COc1cc2c(=O)n(Cc3ccco3)c(=O)n(CC(=O)c3cccc(Br)c3)c2cc1OC	AmpC inh no det 6.3µM, AmpC det inh inconclusive
O=C(CC1Oc2ccccc2NC1=O)NCCCN1CCN(C2CCCCC2)CC1 (centres undefined)	AmpC inh no det 4µM[single pt active], Prx2 Sm inh inconclusive
COc1ccc(N2CCN(CCCNC(=O)CC3Oc4ccc(C)cc4NC3=O)CC2)cc1 (centres undefined)	LT uptake inh inconclusive, AmpC inh no det 4µM[single pt active]
COc1ccccc1N1CCN(c2cc(=O)n(-c3ccc(Br)cc3)c(=O)[nH]2)CC1	AmpC inh no det 16µM[single pt active]
CSc1nnc(Cc2cc(=O)[nH]c(=O)[nH]2)n1-c1cccc(C)c1	none
CCOC(=O)[C@]1(C(NC(=O)OC)c2cccc(F)c2)CCCC1=O (some centres undefined)	none (no result: AmpC inh no det, Prx2 Sm inh, AmpC det inh)
O=C(/C=N/O)NCCCCNC(=O)/C=N/O	none (no result: AmpC inh no det, Prx2 Sm inh, AmpC det inh)
CCCc1cc(C(=O)Nc2ccc(C)cc2)no1	LT uptake inh inconclusive, AmpC inh no det 4µM[single pt active]
COc1cccc(Cn2nnc(C(=O)Nc3cc(C)ccc3OC)c2N)c1	AmpC inh no det 4µM[single pt active]
O=C(CSc1nnc(Cc2cc(=O)[nH]c(=O)[nH]2)n1-c1ccc(F)cc1)N1CCCCC1	AmpC inh no det 4µM[single pt active]
CCOc1ccc(NC(=O)Cn2nnc(C(=O)NCc3ccccc3OC)c2N)cc1	LT uptake inh inconclusive
Cn1cccc1Cc1nnc(SCC(N)=O)n1-c1ccc(F)cc1	AmpC inh no det 4µM[single pt active]
O=C(Nc1nccs1)C1CCCN(S(=O)(=O)c2cccnc2)C1 (centres undefined)	AmpC inh no det 3.98µM[single pt active]
CCSC1(SCC)N=C(N)C2(C#N)C(c3ccc(OC)c(OC)c3OC)C12C#N (centres undefined)	LT uptake inh 10µM
O=C(NCCC1=CCCCC1)C1CCCN(S(=O)(=O)c2cccnc2)C1 (centres undefined)	AmpC inh no det 2.51µM[single pt active]
COC(=O)c1nnn(Cc2ccccc2)c1N	none
C[N+](C)(C)[C@@H](C1=CCCC1=O)c1ccccc1	LT uptake inh inconclusive
COc1ccc2c(c1)-c1nc(NC(=O)c3ccco3)sc1CC2	none
Cl.Cl.Cl.Cl.Cl.Cl.N.N.N.N.NNNNN.NNNNN.O.O.[Ru].[Ru].[Ru]	AmpC inh no det 5µM
CCCCN(CC)CCNS(=O)(=O)c1cccc2cccnc12	none
CCOc1ccc(C2CC(c3ccccc3C)n3nc(N)nc3N2)cc1 (centres undefined)	none

Screening data: PubChem BioAssay, National Center for Advancing Translational Sciences (NCATS)
